Pf growth 48h: P. falciparum growth inhibition at 48 hours (one generation). P. falciparum luciferase growth in erythrocytes, 48 h. Potency, µM (doses to about 28.7 µM), for the others: at the top dose activity change, negative = inhibition, hits mostly inhibitors. 310,000 compounds, 5.9% hits. AID 504832
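Compounds are pin-transferred into medium, infected erythrocytes (2% hematocrit, 0.1% parasitemia final) are added, and plates sit one parasite generation at 37 C in 5% CO2. Detection reagent is then added and luminescence measured.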
HCV inh: blocks hepatitis C virus | Huh7.5.1 HCVcc-Cre infection, luciferase reporter, 44 h | Potency, µM (titrated, usually from 41.8 µM), for the others: at the highest dose activity change, negative = inhibition, hits mostly inhibitors | 340,000 compounds, 3.4% hits | AID 651820
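1,000 cells/well; 4 h culture; + compound; + HCVcc-Cre (~0.5 moi); 44 h; luciferase substrate, RT 15 min; read 15 sec.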
AMA1-RON2 inh: inhibitors of Plasmodium falciparum AMA1-RON2 interaction | 360,000 compounds, 0.2% hits | AID 720542 | AlphaScreen AMA1-biotinylated RON2 peptide binding | Potency, µM (highest dose often 58.2 µM), inactives show at the highest dose activity change, negative = inhibition, hits mostly inhibitors;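 further: 0% = vehicle wells and -100% = peptide control; nearly all actives have a fitted effect of over 45% in size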
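AMA1 (3D7) with his tag at 25 nM final met compounds first, then biotinylated RON2 peptide at 25 nM; detection used donor plus acceptor beads, 10 µg/mL apiece, read by AlphaScreen after 30 min at room temperature.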
Pf growth 96h: P. falciparum growth inhibition at 96 hours; P. falciparum luciferase reporter growth, 96 h; Potency, µM (top dose mostly 28.7 µM), without a hit: top-dose activity change, negative = inhibition, most hits filed as inhibitors; 320,000 compounds, 6.9% hits; AID 504834
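Erythrocytes infected with luciferase-expressing P. falciparum were dispensed at 2% hematocrit and 0.05% parasitemia (final), then incubated with compounds 96 hours at 37 C in 5% CO2. Luminescence after detection reagent addition reported growth.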
* = called active by the depositor; ? = inconclusive; nt = no result given; ! = not active in a repeat; [ ] = remark or other dose. Most compounds without a hit are left out; they make up all but 11% or so of the library. The call rests on the fitted dose curve; in most records, active means well fitted curve in the direction sought with a large enough effect; inconclusive means small, poorly fitted or top-dose-only effect, or another doubt; inactive means no such curve, though single readings can be large; an effect the other way counts as inactive or inconclusive. Unless noted, on the % scale 0 is the no-effect control and ±100 the full control effect; potency means the concentration at half of the fitted maximal effect.

SMILES	Pf growth 48h	HCV inh	AMA1-RON2 inh	Pf growth 96h
O=C(Nc1cc(Cl)ccc1N1CCOCC1)C1CC1	nt	7.7%	-7.3%	nt
Cc1cc([N+](=O)[O-])ccc1-c1ccc(/C=N/NC(=O)Cc2ccccc2)o1	1.4%	-28.8%	6.2%	-36.8%
CN(c1ccc(OCC(=O)NCCc2ccccc2)cc1)S(=O)(=O)c1ccc(Cl)cc1	8.28µM*	?	-9.0%	?
COc1ccccc1Oc1c(C)oc2c(CN3CCN(C)CC3)c(O)ccc2c1=O	13.0%	nt	nt	19.0%
CN1Cc2c(N3CCOCC3)nc(SCc3ccccc3)c(C#N)c2CC1(C)C	0.0%	10µM*	-8.4%	5.6%
CCOC(=O)[C@H]1[C@H]2COc3ccc(C)cc3[C@@H]2N2C(=O)CN(Cc3ccc(OC)cc3)C(=O)[C@@]12C	?	-0.7%	-5.1%	?
C=C(C)C(=O)Nc1cccc(C2=NOC3(C2)C[C@H](C(N)=O)N(C(=O)COc2ccc(Cl)cc2)C3)c1 (some centres undefined)	?	-24.4%	55.3%	?
O=C(NCCCN1CCCC1=O)c1cccc(C(F)(F)F)c1	3.2%	6.9%	3.4%	8.28µM*
Cc1c(C)c2ccc(OCC(=O)Nc3ccccn3)cc2oc1=O	122.6%	11.4%	20.7%	149.1%
CCN=c1scc(-c2ccc3c(c2)NC(=O)CO3)n1N=C1CCCC1	?	15.8µM*	6.7%	?
CC(Sc1nnc(-c2ccc(OC(F)F)cc2)n1N)C(=O)NCC1CCCO1 (centres undefined)	?	-20.1%	0.0%	5.7%
C#CCOCCOCCOCCNc1nc(N2CCN(C(=O)Cn3cc(CCCCN)nn3)CC2)nc(N2CCN(C(=O)[C@H](C)n3cc(CCCN=C(N)N)nn3)CC2)n1	-7.6%	-5.1%[8.37 µM]	nt	0.117µM*
CCOC(=O)c1nc(C)nc(Sc2n[nH]c(-c3cc(C(F)(F)F)cc(C(F)(F)F)c3)n2)c1C	0.0%	-11.5%	-12.0%	-2.7%
COc1ccc(CC(=O)Nc2nc(C)cs2)cc1S(=O)(=O)N1CCOCC1	?	3.9%	3.4%	23.4%
Cc1ccc(S(=O)(=O)NCCC(=O)N2CCOCC2)cc1C	3.9%	15.1%	7.7%	25.3%
COc1ccc(OC)c(C2N(c3cc(C)on3)C(=O)C3CCCN32)c1 (centres undefined)	45.5%	4.8%	2.8%	nt
Cc1c(C=C2C(=O)N(C)C(=S)N(C)C2=O)c2ccccc2n1CC(=O)NCC1CCCO1 (centres undefined)	?	4.2%	1.7%	11.7µM*
CCOC(=O)c1c(NC(=S)NC(C)=O)sc(C)c1C	9.1%	-0.3%	3.4%	31.9%
CC(C)(C)n1nnnc1C(c1cccs1)N1CCCC2(CCCCC2)C1 (centres undefined)	5.22µM*	5.7%	?	?
CCOC(=O)c1c(C)[nH]c(C)c1S(=O)(=O)N1CCN(c2ccc(F)cc2)CC1	-6.5%	5.4%	-14.0%	8.28µM*
COC(=O)c1ccc2cc(OC)cc([N+](=O)[O-])c2n1	nt	12.6%	-7.3%	nt
O=C(C1=C[C@H](c2ccc3c(c2)OCO3)C[C@H](OCc2ccc(CO)cc2)O1)N1CCN(Cc2ccc3c(c2)OCO3)CC1	4.15µM*	35.5µM*	?	13.1µM*
c1ccc2c(c1)[nH]c1c(N3CCC4(CC3)OCCO4)ncnc12	nt	7.08µM*	-5.8%	?
C=CCNc1ncnc2c1ncn2[C@H]1CN(Cc2cccc3ccccc23)C[C@@H](CO)O1	nt	nt	-4.3%	nt
COc1ccc(CCNC(=O)c2cc3c(=O)n4ccccc4nc3n(CCN3CCOCC3)c2=N)cc1	?	?	2.4%	?
SMILES	Pf growth 48h	HCV inh	AMA1-RON2 inh	Pf growth 96h
Cc1ccc(NC(=O)Cn2c(=O)n(Cc3ccco3)c(=N)c3c4c(sc32)COC(C)(C)C4)cc1	?	3.16µM*	3.3%	?
CCOC(=O)C1CCN(C(=O)c2cc(C(C)(C)C)nn2Cc2ccccc2)CC1	1.17µM*	-2.9%	2.5%	1.17µM*
CC(C(=O)Nc1ccc2[nH]c(=O)[nH]c2c1)N1CCN(Cc2ccc3c(c2)OCO3)CC1 (centres undefined)	-21.2%	-8.1%	-8.3%	?
CSc1nc(SC(C)C(=O)O)c2c3c(sc2n1)COC(C)(C)C3 (centres undefined)	-4.2%	5.5%	17.3%	4.7%
CCCSc1nc(N2CCOCC2)c2c(c1C#N)CCCC2	-26.1%	11.2µM*	3.3%	3.1%
O=C(OC(C(=O)NC1CCCCC1)c1ccccc1F)c1ccco1 (centres undefined)	14.7%	13.4%	1.3%	-15.8%
Cc1ccc(NC(=O)c2ccc([N+](=O)[O-])s2)cc1S(=O)(=O)N1CCOCC1	nt	?	6.6%	nt
CCOc1ccc(-c2cc3cc(OC)c(OC)cc3c(C)n2)cc1	-14.2%	?	-14.2%	35.8%
O=C1COc2ccc(S(=O)(=O)N3CCN(c4cccc(Cl)c4)CC3)cc2N1	13.4%	-4.3%	10.7%	13.1µM*
CCCNCCC(c1ccco1)c1ccccc1OC (centres undefined)	-35.0%	-16.2%	-4.0%	23.0%
COC(=O)CCC(=O)N1CCC(CCC(=O)NCc2ccc(F)cc2)CC1	-5.8%	-1.9%	-0.5%	5.22µM*
CC1(C)Cc2c(sc3c2c(=N)n(Cc2ccco2)c(=O)n3Cc2ccc(F)cc2)CO1	?	?	-14.1%	?
COCC(C)n1c(C)cc(C(=O)CSc2nc(C)c(C)c(C)n2)c1C (centres undefined)	?	10µM*	-7.0%	?
Cc1nnc(Sc2cc(NCCCO)c([N+](=O)[O-])c3nonc23)s1	0.0%	10µM*	1.2%	?
CC(=O)Nc1ccc(NC(=S)NC(=O)/C=C/c2ccc(Cl)cc2)cc1	2.1%	6.4%	6.7%	4.8%
O=C1Nc2cc(C(=O)NCCCN3CCCC3)ccc2S/C1=C/c1ccccc1F	?	?	-0.1%	13.1µM*
Cc1cccc(OCC(O)Cn2c(=N)n(CCN3CCCCC3)c3ccccc32)c1 (centres undefined)	2.94µM*	7.08µM*	14.1%	2.62µM*
CCCCn1c(O)c(C(C)=NCCc2c[nH]c3ccccc23)c(=O)[nH]c1=O	?	?	2.3%	?
C/C(=N/NC(N)=S)c1ccc(Br)s1	14.7µM*	?	81.7%	-3.0%
CC(=O)NC(=Cc1ccccc1)C(=O)N1CCCC1C(=O)O (centres undefined)	nt	nt	-3.9%	nt
O=C(NCCCCCCCN1CCCCCCC1)C(C1CCCCC1)C1CCCCC1	nt	?	-3.3%	nt
Cc1c(C(=O)N2CCCCC2)oc2ccc(Br)cc12	74.6%	22.4µM*	0.0%	108.5%
CC(=O)c1c(C)[nH]c(C(=O)Nc2nc(-c3ccc(Cl)cc3)cs2)c1C	?	?	1.4%	?
CCC1CCCCN1CCCNC(=O)c1cn(CC)c2ccc(S(=O)(=O)N(C)C3CCCCC3)cc2c1=O (centres undefined)	?	?	-3.7%	?
CCN1CCN(c2ccc(S(=O)(=O)N3CCCCC3)cc2NC(=O)c2cc3ccccc3o2)CC1	4.15µM*	?	-1.7%	2.08µM*
O=C(OC1CCOC1=O)C1CCN(S(=O)(=O)c2c(Cl)cccc2Cl)CC1 (centres undefined)	?	9.2%	-10.6%	9.0%
S=C(NC1CCCC1)N1CCN(c2ccccn2)CC1	4.3%	7.5%	9.8%	2.08µM*
COC(=O)c1ccc(C23CC4(C2)[C@H](CN(Cc2ccc(-c5ccccc5)cc2)[C@@H]4c2ccccc2)C3c2ccc(Cl)nc2)cc1 (some centres undefined)	11.7µM*	14.0%	-0.9%	?
Cc1cc(NCc2ccccc2)c2ccccc2n1	3.29µM*	11.2µM*	-1.9%	?

Screens: PubChem BioAssay, National Center for Advancing Translational Sciences (NCATS)
